Test results from PubChem BioAssay.
The source made the active and inactive calls.

Experiments:
[1] = optical density shifts of acrAB sulA E. coli – strain DRC41, OD650, 48 h, E. coli filamentation inducer project, primary screen (AID 1152); conditions: higher = more signal, called active from +8 up or from −8 down;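 note: E. coli MC1000 strain DRC41 lacking acrAB efflux pump and sulA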
[2] = probe aLefty1 binding on compound microarray – biochemical, small-molecule microarray, 635/667 nm fluorescence, primary screen (AID 1153); conditions: higher = more signal;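 note: score merges spot fluorescence with signal-to-noise ratio from the scanned slide images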
[3] = plasmodial surface anion channel blockers, osmotic lysis – cell-based, P. falciparum Indochina, OD700, 1 h, primary screen (AID 1154); conditions: P. falciparum Indochina infected RBC osmotic lysis, higher = more signal, called active from +8 up or from −8 down
[4] = plasmodial surface anion channel blockers, osmotic lysis – cell-based, P. falciparum Indochina, OD700, 2 h, primary screen (AID 1155);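 note: lysis reports solute entry through the parasite surface anion channel PSAC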; conditions: P. falciparum Indochina infected erythrocytes, higher = more signal, called active from +8 up or from −8 down
[5] = changes in parasitized red cell lysis, either direction – P. falciparum Indochina, OD700, 3 h, PSAC antagonist project, primary screen (AID 1156); conditions: P. falciparum-infected erythrocytes, osmotic lysis, higher = more signal, called active from +8 up or from −8 down
[6] = plasmodial surface anion channel blockers, osmotic lysis – cell-based, P. falciparum Indochina, OD700, 18 h, primary screen (AID 1157); conditions: P. falciparum Indochina infected erythrocytes, osmotic lysis OD700, 18 h; higher = more signal, called active from +8 up or from −8 down
[7] = S6 kinase pathway phospho-S6 level changes – cell-based, A549, cytoblot, luminescence, serum-stimulated, primary screen (AID 1158); conditions: 5 h, higher = more signal;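 note: serum-stimulated A549 lung adenocarcinoma cells; signal is phosphorylated S6 detected by cytoblot immunostaining with HRP secondary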
[8] = target: NADPH oxidase 2 (Homo sapiens) (UniProt P04839); assay: compounds shifting NOX2 Amplex Red fluorescence – cell-based, HEK293-NOX2, PMA-stimulated, NOX inhibitor project, primary screen (AID 1159); conditions: 45 min, higher = more signal, called active from +8 up or from −8 down; note: test concentration not given here
[9] = target: NADPH oxidase 4 (Homo sapiens) (UniProt Q9NPH5); assay: compounds shifting NOX4 Amplex Red fluorescence – cell-based, HEK293-NOX4, tetracycline-induced, NOX inhibitor project, primary screen (AID 1160); conditions: HEK293-NOX4, Amplex Red H2O2 fluorescence, 45 min; higher = more signal, called active from +8 up or from −8 down
[10] = target: NADPH oxidase 5 (Homo sapiens) (UniProt Q96PH1); assay: compounds shifting NOX5 Amplex Red fluorescence – cell-based, HEK293-NOX5, NOX inhibitor project, primary screen (AID 1161); conditions: HEK293-NOX5, ionomycin, 45 min, higher = more signal
[11] = compound effects on lung adenocarcinoma cell viability – A549, calcein-AM fluorescence, 48 h, basal, profiling panel (AID 1162); conditions: higher = more signal; note: test concentration not given here
[12] = compound effects on differentiated 3T3-L1 adipocyte viability – cell-based, 3T3-L1 adipocytes, calcein-AM fluorescence, 48 h, basal, profiling panel (AID 1163); conditions: 3T3-L1 adipocytes viability, higher = more signal; note: test concentration not given here
[13] = compound effects on hepatocellular carcinoma cell viability – HepG2, calcein-AM fluorescence, 48 h, basal, profiling panel (AID 1164); conditions: higher = more signal; note: test concentration not given here
[14] = compound effects on multiple myeloma cell viability – MM1S, calcein-AM fluorescence, 48 h, basal, profiling panel (AID 1165); conditions: higher = more signal; note: test concentration not given here
[15] = calcein-AM signal in unstimulated myeloma cells – cell-based, calcein-AM fluorescence, 48 h, PK04 Diversity Set, profiling panel (AID 1166); conditions: RPMI8226 myeloma viability, higher = more signal;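 note: cells grown under basal conditions without added stimulus; test concentration not given here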
[16] = JC-1 mitochondrial signal, unstimulated HepG2 cells – cell-based, JC-1 fluorescence, 24 h, 100 nL compound, profiling panel (AID 1167); conditions: HepG2 mitochondrial potential, higher = more signal; note: test concentration not given here
[17] = JC-1 mitochondrial signal, unstimulated adipocytes – cell-based, JC-1 fluorescence, 3T3-L1 adipocytes, 24 h, 100 nL compound, profiling panel (AID 1168); conditions: JC-1 mitochondrial fluorescence, higher = more signal, called active from +8 up or from −8 down; note: test concentration not given here
[18] = JC-1 mitochondrial signal, unstimulated myeloma cells – cell-based, JC-1 fluorescence, RPMI8226, 24 h, 100 nL compound, profiling panel (AID 1169); conditions: JC-1 mitochondrial potential fluorescence, higher = more signal; note: test concentration not given here
[19] = JC-1 mitochondrial signal, unstimulated MM1S myeloma – cell-based, JC-1 fluorescence, 24 h, 100 nL compound, profiling panel (AID 1170); conditions: MM1S mitochondrial potential, higher = more signal; note: test concentration not given here
[20] = resazurin metabolic signal in A549 cells – cell-based, resazurin fluorescence, 24 h, PK04 Diversity Set, profiling panel (AID 1171); conditions: A549 viability, higher = more signal, called active from +8 up or from −8 down; note: test concentration not given here

Sequence of NADPH oxidase 4 (Homo sapiens) (Q9NPH5 whole entry, looked up): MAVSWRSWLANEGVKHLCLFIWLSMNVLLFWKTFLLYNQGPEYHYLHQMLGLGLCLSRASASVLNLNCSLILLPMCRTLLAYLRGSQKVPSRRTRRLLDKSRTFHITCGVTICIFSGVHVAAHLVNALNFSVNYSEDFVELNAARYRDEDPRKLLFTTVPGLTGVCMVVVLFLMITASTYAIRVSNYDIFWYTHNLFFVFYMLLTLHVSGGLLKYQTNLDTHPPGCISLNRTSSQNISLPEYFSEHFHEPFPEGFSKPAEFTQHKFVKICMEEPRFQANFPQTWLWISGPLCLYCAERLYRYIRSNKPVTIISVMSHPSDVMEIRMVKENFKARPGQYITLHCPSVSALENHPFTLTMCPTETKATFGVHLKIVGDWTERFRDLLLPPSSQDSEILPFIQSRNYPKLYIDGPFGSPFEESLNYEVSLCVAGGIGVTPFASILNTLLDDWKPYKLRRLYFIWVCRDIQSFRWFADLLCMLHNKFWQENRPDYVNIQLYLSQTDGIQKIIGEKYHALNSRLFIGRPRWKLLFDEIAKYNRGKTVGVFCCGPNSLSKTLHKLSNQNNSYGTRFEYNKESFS
Sequence of NADPH oxidase 2 (Homo sapiens) (P04839 whole entry, looked up): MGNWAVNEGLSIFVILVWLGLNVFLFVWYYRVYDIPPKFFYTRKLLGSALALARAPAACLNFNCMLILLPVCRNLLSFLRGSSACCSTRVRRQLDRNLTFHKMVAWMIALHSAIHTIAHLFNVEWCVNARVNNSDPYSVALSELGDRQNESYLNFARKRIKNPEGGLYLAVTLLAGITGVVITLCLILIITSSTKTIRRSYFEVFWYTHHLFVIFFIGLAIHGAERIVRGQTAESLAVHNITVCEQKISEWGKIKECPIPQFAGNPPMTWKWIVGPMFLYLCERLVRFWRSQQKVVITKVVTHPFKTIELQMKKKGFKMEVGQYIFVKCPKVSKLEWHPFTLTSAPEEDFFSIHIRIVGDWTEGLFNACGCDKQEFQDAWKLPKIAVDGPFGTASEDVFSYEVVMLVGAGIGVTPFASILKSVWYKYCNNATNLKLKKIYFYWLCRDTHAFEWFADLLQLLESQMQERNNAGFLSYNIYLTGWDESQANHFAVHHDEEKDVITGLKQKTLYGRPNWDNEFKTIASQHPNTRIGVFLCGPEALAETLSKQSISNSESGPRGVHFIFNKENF
Sequence of NADPH oxidase 5 (Homo sapiens) (Q96PH1 whole entry, looked up): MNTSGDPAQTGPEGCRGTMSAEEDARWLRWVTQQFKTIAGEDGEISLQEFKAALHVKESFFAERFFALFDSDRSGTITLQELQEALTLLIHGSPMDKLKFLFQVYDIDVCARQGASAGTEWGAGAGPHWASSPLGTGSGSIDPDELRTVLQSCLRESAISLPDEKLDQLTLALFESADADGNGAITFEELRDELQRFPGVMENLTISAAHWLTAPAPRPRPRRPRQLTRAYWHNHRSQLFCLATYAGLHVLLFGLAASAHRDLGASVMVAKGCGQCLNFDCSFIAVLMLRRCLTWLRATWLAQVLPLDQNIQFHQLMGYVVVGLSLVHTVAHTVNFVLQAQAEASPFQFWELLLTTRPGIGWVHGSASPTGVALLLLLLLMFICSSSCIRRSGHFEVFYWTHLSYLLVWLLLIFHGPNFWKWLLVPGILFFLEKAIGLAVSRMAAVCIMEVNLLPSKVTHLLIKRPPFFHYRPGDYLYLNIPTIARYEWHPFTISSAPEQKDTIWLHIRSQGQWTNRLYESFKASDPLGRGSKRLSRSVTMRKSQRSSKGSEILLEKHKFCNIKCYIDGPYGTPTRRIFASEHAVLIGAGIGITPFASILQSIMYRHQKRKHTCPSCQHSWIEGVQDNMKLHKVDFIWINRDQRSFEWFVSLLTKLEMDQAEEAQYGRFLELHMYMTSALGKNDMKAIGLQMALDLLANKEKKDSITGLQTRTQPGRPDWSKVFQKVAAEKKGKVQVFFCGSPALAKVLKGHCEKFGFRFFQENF

Row | SMILES | z-score [1] | composite z-score [2] | z-score [3] | z-score [4] | z-score [5] | z-score [6] | z-score [7] | z-score [8] | z-score [9] | z-score [10] | z-score [11] | z-score [12] | z-score [13] | z-score [14] | z-score [15] | z-score [16] | z-score [17] | z-score [18] | z-score [19] | z-score [20]
1 | COC(=O)CC=C[C@@H](C)[C@@H](C=NOC(C)CN1CCCCc2nc(C)c(C)cc21)OC (stereo not given in full) | -0.0952 (inactive) | -0.0501 | 1.78 (inactive) | 0.322 (inactive) | -0.29 (inactive) | 0.441 (inactive) | -0.637 | -2.01 (inactive) | -0.392 (inactive) | -1.52 | -0.165 | -0.213 | -0.0272 | -1.74 | -0.444 | -0.254 | -0.142 (inactive) | -0.497 | 0.444 | 0.0399 (inactive)
2 | CCN1C(=O)[C@H]2[C@H]3[C@H](O)[C@H](O)CC(=NOC[C@@H](O)COCc4ccco4)[C@H]3CC[C@H]2C1=O | 0.537 (inactive) | -0.22 | -0.392 (inactive) | -0.025 (inactive) | -0.468 (inactive) | 0.108 (inactive) | -0.18 | -7.58 (inactive) | 0.0462 (inactive) | 0.262 | -0.199 | 0.47 | -0.0911 | 0.133 | -0.229 | -0.326 | -0.128 (inactive) | 0.545 | 0.905 | -0.45 (inactive)
3 | CC(C)(C)N1C(=O)[C@H]2[C@H]3[C@H](O)[C@H](O)CC(=NNC(=O)OCc4ccccc4)[C@@H]3CC[C@H]2C1=O | 0.323 (inactive) | -0.153 | 0.0391 (inactive) | 0.193 (inactive) | -0.279 (inactive) | -0.385 (inactive) | -0.731 | 0.788 (inactive) | 0.739 (inactive) | 0.0356 | 0.193 | -0.166 | -0.289 | 0.0671 | 0.489 | -0.813 | -0.323 (inactive) | -0.368 | -0.368 | -0.548 (inactive)
4 | COC(=O)[C@@H]1CC[C@H](C)[C@@H](c2ccc(C)cc2)N1C(=O)c1ccc(C=NOC[C@H]2O[C@H](c3ccccc3)C=C[C@@H]2Oc2ccc(OC)cc2)cc1 | 0.229 (inactive) | -0.0236 | 0.639 (inactive) | 1.11 (inactive) | 0.708 (inactive) | 0.44 (inactive) | -0.0476 | 1.65 (inactive) | 0.846 (inactive) | 0.385 | -0.798 | -0.36 | -0.195 | 0.248 | -0.537 | 2.64 | -2.02 (inactive) | 0.833 | 0.0359 | 0.307 (inactive)
5 | CC(C)=CCCC(C)=CCON=C1C[C@@H](O)[C@@H](O)[C@@H]2[C@@H]3C(=O)N(Cc4ccc5c(c4)OCO5)C(=O)[C@@H]3CC[C@H]12 | -0.171 (inactive) | -0.202 | 11.1 (active) | 1.73 (inactive) | 1.64 (inactive) | 0.844 (inactive) | -0.429 | -0.344 (inactive) | -2.35 (inactive) | -4.13 | -0.0007 | 0.0614 | -0.579 | -2.32 | -1.31 | -0.214 | -0.412 (inactive) | -0.655 | -0.488 | -0.0045 (inactive)
6 | CCc1cc2c(nc1CC)CCN(CCC(C)=NOC[C@@H](C)[C@H](OCc1ccccc1)C(C)C)C2 | -0.64 (inactive) | -1.28 | 1.29 (inactive) | -2.02 (inactive) | 0.513 (inactive) | -2.16 (inactive) | 1.35 | -2.3 (inactive) | -0.642 (inactive) | -4.09 | 1.58 | 0.546 | 1.43 | -2 | -0.584 | 2 | 1 (inactive) | 0.278 | 0.486 | -0.445 (inactive)
7 | CON=C(C)CCN1CCc2nc(-c3ccccc3)c(-c3ccccc3)cc2C1 | -0.944 (inactive) | -0.0303 | 3.74 (inactive) | 1.17 (inactive) | 1.69 (inactive) | 0.808 (inactive) | -0.0181 | -6.35 (inactive) | -2.6 (inactive) | -6.68 | -0.119 | 0.728 | 0.0133 | -2.98 | -1.5 | 1.03 | -0.144 (inactive) | -0.0566 | 0.446 | 1.73 (inactive)
8 | CC(C)(C)N1C(=O)[C@H]2[C@@H]3C(=CC[C@H]2C1=O)C(=O)[C@H]1O[C@H]1[C@H]3O | -0.537 (inactive) | -0.328 | -0.23 (inactive) | -1.7 (inactive) | 0.0794 (inactive) | -2.24 (inactive) | 0.495 | -0.593 (inactive) | -0.168 (inactive) | 1.22 | -2.32 | -3.02 | -4.31 | -3.19 | -3.9 | 2.38 | 2.29 (inactive) | -0.787 | -2.59 | -3.43 (inactive)
9 | C#CCCCON=C1C[C@@H](O)[C@@H](O)[C@@H]2[C@@H]3C(=O)N(C[C@@H]4CCCO4)C(=O)[C@@H]3CC[C@@H]12 | 0.225 (inactive) | 0.145 | -0.262 (inactive) | 0.284 (inactive) | -1.08 (inactive) | 0.354 (inactive) | -0.53 | -3.03 (inactive) | 0.424 (inactive) | -0.0863 | 0.137 | 1.22 | -0.396 | 0.476 | -0.0761 | -0.444 | 0.27 (inactive) | -0.193 | -0.485 | 0.0354 (inactive)
